# Assay results from paper PMC10668032, “Altered binding affinity of SIX1-Q177R correlates with enhanced WNT5A and WNT pathway effector expression in Wilms tumor”.
# In all, about 33,000 sequences were measured (“e-score”: median about -0.05, highest 2% from about 0.38 on). Only a selection was taken, and the highest values are over-represented in it overall.
# Biological target: T1, SIX1-Q177R homeodomain (human, UniProt Q15475 108-198, Q177R)
# T1 sequence: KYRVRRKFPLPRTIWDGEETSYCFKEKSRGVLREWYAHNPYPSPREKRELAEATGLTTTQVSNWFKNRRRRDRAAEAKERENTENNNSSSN
# Assay: universal protein binding microarray; Universal all-10-mer PBM (8x60K, AMADID 030236), 300 nM GST-tagged protein, Alexa Fluor 488 anti-GST; buffer, salt, pH and temperature not stated (as in Berger); high values mean tight binding
# Details: protein: ivt; tags: N-terminal GST; dsDNA, one strand shown
# Procedure, shortened: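 Duplicate protein binding microarrays (universal 'all 10-mer', 8×60K format) were incubated with GST-tagged homeodomains at 300 nM final concentration. Binding was quantified as 8-mer E-scores with the Universal PBM Analysis Suite.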
row,Sequence,binding signal
1,ACCCACCC,0.276 ± 0.0223 E-score
2,AGTAACAC,0.424 ± 0.0116 E-score
3,GACACTGA,0.403 ± 0.0214 E-score
4,ATGGGGTG,0.342 ± 0.0155 E-score
5,CACCTCGA,0.217 ± 0.0155 E-score
6,ACACTGAA,0.349 ± 0.00868 E-score
7,ATCAACAC,0.3939 ± 0.00328 E-score
8,AACTGGTG,0.364 ± 0.0186 E-score
9,CCCGGACA,0.233 ± 0.00728 E-score
10,ATACCCAC,0.196 ± 0.0233 E-score
11,CAGTGTCA,0.4579 ± 0.00161 E-score
12,AACCCCGT,0.174 ± 0.0274 E-score
13,ACACCACT,0.4835 ± 0.00239 E-score
14,CCGGTGTA,0.4859 ± 0.00134 E-score
15,CACCCTAC,0.387 ± 0.01 E-score
16,CCCCGCAA,0.17 ± 0.00535 E-score
17,GAGTGACA,0.242 ± 0.00566 E-score
18,AATGGTAT,0.227 ± 0.00525 E-score
19,CCAGTGTA,0.43 ± 0.0046 E-score
20,ACCCACGA,0.153 ± 0.0296 E-score
21,CTCGGCAC,0.194 ± 0.0445 E-score
22,GTGTACCA,0.4446 ± 0.00264 E-score
23,CCGTGTGC,0.215 ± 0.0507 E-score
24,CGACACCG,0.4907 ± 0.00417 E-score
25,CACGGGAC,0.163 ± 0.0415 E-score

row,Sequence,binding signal
1,GATACCTA,0.3275 ± 0.000891 E-score
2,ATATACCC,0.2382 ± 0.000608 E-score
3,ACCAGTGA,0.189 ± 0.0202 E-score
4,CGGGGATA,0.202 ± 0.00822 E-score
5,GTGAAATA,0.172 ± 0.00835 E-score
6,GGTCGAAC,0.22817 ± 0.00017 E-score
7,ATTACACC,0.479 ± 0.0126 E-score
8,TGTTGAAA,0.219 ± 0.0411 E-score
9,CACTCATG,0.244 ± 0.00471 E-score
10,ATTCGACA,0.163 ± 0.00531 E-score
11,ACACCGGG,0.4843 ± 0.00112 E-score
12,GACGCCGC,0.151 ± 0.0247 E-score
13,CCCCTCCA,0.195 ± 0.0175 E-score
14,ACCCCATA,0.249 ± 0.00713 E-score
15,ACACCCGG,0.4824 ± 0.0027 E-score
16,CCGGACAC,0.427 ± 0.0142 E-score
17,GACGCCAC,0.201 ± 0.00624 E-score
18,AGGTGTCC,0.464 ± 0.0052 E-score
19,AGGGGTCC,0.178 ± 0.00987 E-score
20,ACCCCCTG,0.328 ± 0.0317 E-score
21,GTCGAGTA,0.1983 ± 0.00156 E-score
22,CAAGTGTA,0.392 ± 0.0272 E-score
23,CCAGGTAC,0.2011 ± 0.000495 E-score
24,GATACACA,0.191 ± 0.024 E-score
25,CACCTGAA,0.2354 ± 0.0017 E-score

row,Sequence,binding signal
1,GTTGGACA,0.245 ± 0.0116 E-score
2,CGGCTGAC,0.174 ± 0.0351 E-score
3,ATTACTCC,0.287 ± 0.0213 E-score
4,ACACCTGT,0.46033 ± 0.000212 E-score
5,CCACACCG,0.363 ± 0.0269 E-score
6,AGAGACAC,0.411 ± 0.00648 E-score
7,AGAGTGTG,0.247 ± 0.0115 E-score
8,AAGGTGCA,0.222 ± 0.0217 E-score
9,AACGTGTG,0.154 ± 0.0123 E-score
10,ACCCAGAA,0.179 ± 0.00761 E-score
11,GTGTTGAA,0.396 ± 0.00711 E-score
12,CCGAGTCA,0.157 ± 0.00701 E-score
13,ACGTAGTG,0.23 ± 0.0205 E-score
14,ACCCCTGA,0.2405 ± 0.00201 E-score
15,GAGTGTGA,0.29 ± 0.0218 E-score
16,CCCCGTGC,0.244 ± 0.0265 E-score
17,AACCCGTG,0.23 ± 0.00447 E-score
18,AACCCACC,0.194 ± 0.0122 E-score
19,CCCAGGTA,0.203 ± 0.0198 E-score
20,AGGGTAGG,0.176 ± 0.00576 E-score
21,AGGGTAAC,0.176 ± 0.0073 E-score
22,AAGCACCG,0.175 ± 0.0203 E-score
23,GCACCGCC,0.265 ± 0.00467 E-score
24,AAGGTGGT,0.151 ± 0.00564 E-score
25,CACTCTGG,0.187 ± 0.00384 E-score

row,Sequence,binding signal
1,GATTAACA,0.162 ± 0.0238 E-score
2,CACTACTC,0.21 ± 0.00852 E-score
3,CTAGATAC,0.165 ± 0.0452 E-score
4,CACGAGAC,0.154 ± 0.0312 E-score
5,CCGTATCA,0.245 ± 0.0466 E-score
6,ACACTAGA,0.318 ± 0.0323 E-score
7,CACAGACA,0.155 ± 0.0227 E-score
8,TAGTGACA,0.211 ± 0.0357 E-score
9,ACTCCTGC,0.158 ± 0.00297 E-score
10,ACACCCCG,0.466 ± 0.00875 E-score
11,ACCCAGCG,0.168 ± 0.00443 E-score
12,GTACTCCA,0.178 ± 0.0308 E-score
13,ACTCCGAT,0.182 ± 0.0265 E-score
14,CCGAACCG,0.175 ± 0.0143 E-score
15,GGTTGCAC,0.183 ± 0.0188 E-score
16,CGGAGTAA,0.266 ± 0.0379 E-score
17,AACACCCA,0.4561 ± 0.00225 E-score
18,ATCACCCC,0.204 ± 0.0194 E-score
19,GTGCACCA,0.246 ± 0.0146 E-score
20,ACACTTCA,0.313 ± 0.047 E-score
21,ACTCCTCC,0.213 ± 0.0626 E-score
22,CACTCCTC,0.201 ± 0.00344 E-score
23,TCGGCACA,0.217 ± 0.0118 E-score
24,ATAGACAC,0.428 ± 0.0191 E-score
25,GTGTGGTA,0.265 ± 0.00181 E-score

row,Sequence,binding signal
1,GGATCAGA,0.17 ± 0.0215 E-score
2,GATACCGA,0.214 ± 0.0181 E-score
3,CTATTACA,0.215 ± 0.023 E-score
4,CTCGAGTA,0.164 ± 0.00196 E-score
5,ACACGGCA,0.3737 ± 0.00357 E-score
6,AGTGTGGG,0.192 ± 0.0212 E-score
7,ACACCCAG,0.4602 ± 0.00339 E-score
8,AGGGGTTC,0.193 ± 0.0251 E-score
9,ACACCACG,0.4775 ± 0.00181 E-score
10,TGCACCCA,0.153 ± 0.0378 E-score
11,ACTGATAC,0.295 ± 0.00533 E-score
12,CGTGTGTC,0.289 ± 0.0336 E-score
13,ATAGAGTC,0.202 ± 0.0331 E-score
14,CCGTGACA,0.307 ± 0.00911 E-score
15,ACACGAAC,0.3433 ± 0.00132 E-score
16,TGTGTGAA,0.187 ± 0.0245 E-score
17,ATATACAC,0.409 ± 0.0246 E-score
18,GAGTGTTA,0.407 ± 0.0179 E-score
19,CGGTGCTC,0.218 ± 0.0427 E-score
20,AACGTACA,0.185 ± 0.0191 E-score
21,ACGACCCG,0.179 ± 0.0515 E-score
22,CTGGGTAC,0.278 ± 0.0111 E-score
23,TGTATACA,0.283 ± 0.0331 E-score
24,ACAGCACC,0.1838 ± 0.000898 E-score
25,CACGGATG,0.155 ± 0.0314 E-score

row,Sequence,binding signal
1,CACTGTTA,0.255 ± 0.0243 E-score
2,CACCGCAA,0.284 ± 0.0454 E-score
3,ACCCCGCA,0.259 ± 0.0114 E-score
4,ACCAGATA,0.162 ± 0.0127 E-score
5,ACCACACC,0.407 ± 0.0186 E-score
6,GTCTAACA,0.204 ± 0.0271 E-score
7,CACCTGCC,0.225 ± 0.0171 E-score
8,CCCGCCCG,0.233 ± 0.0272 E-score
9,CGGGGGTC,0.314 ± 0.0405 E-score
10,CGCGACCC,0.169 ± 0.0418 E-score
11,CACCGTGA,0.277 E-score
12,AGGTGTAT,0.441 ± 0.0169 E-score
13,ACCTGACA,0.228 ± 0.0625 E-score
14,ACGGGATC,0.197 ± 0.0102 E-score
15,GAGTATCA,0.228 ± 0.0455 E-score
16,CACCAGCA,0.341 ± 0.0362 E-score
17,CTGTGACA,0.21 ± 0.00229 E-score
18,GGGTATAA,0.152 ± 0.0231 E-score
19,GGGTGGTA,0.194 ± 0.0128 E-score
20,CTGAGGTA,0.185 ± 0.0187 E-score
21,GTATGGTA,0.159 ± 0.00206 E-score
22,TAGCGACA,0.172 ± 0.00519 E-score
23,GTGTGCAA,0.252 ± 0.0153 E-score
24,ACGCCCGA,0.17 ± 0.0302 E-score
25,CACACTGA,0.208 ± 0.0349 E-score

row,Sequence,binding signal
1,CACGGGCG,0.204 ± 0.0346 E-score
2,GCGTGTCC,0.412 ± 0.0188 E-score
3,GACCCCTC,0.26 ± 0.015 E-score
4,ACCCGTGC,0.1616 ± 0.000424 E-score
5,CCGACACA,0.295 ± 0.0445 E-score
6,GTATACCA,0.152 ± 0.0219 E-score
7,CAGCACCC,0.188 ± 0.00201 E-score
8,AACGGTGC,0.184 ± 0.0227 E-score
9,AGAGTGTC,0.412 ± 0.00919 E-score
10,GACGTGTA,0.368 ± 0.0248 E-score
11,ACAGAGGT,0.156 ± 0.00829 E-score
12,ACACTTAC,0.378 ± 0.013 E-score
13,AGGGTATC,0.363 ± 0.0101 E-score
14,AATGATCC,0.17 ± 0.0375 E-score
15,ACACTGCC,0.429 ± 0.0024 E-score
16,GTTAAGGA,0.163 ± 0.00211 E-score
17,CACGGTGA,0.221 ± 0.0367 E-score
18,TACTAACA,0.185 ± 0.0552 E-score
19,GGGATACA,0.234 ± 0.00449 E-score
20,ACACTAAA,0.345 ± 0.0117 E-score
21,CCCCGGTA,0.284 ± 0.00694 E-score
22,GCAACCCC,0.184 ± 0.013 E-score
